# According to PubChem BioAssay (NCATS):
# Results filed as inconclusive are left out. Activity calls are given as the source filed them. Calls follow the shape of the dose curve; as a rule, active = well fitted inhibition curve with a large enough effect; inconclusive = small, poorly fitted or top-dose-only effect; inactive = no such curve, though single readings can be large or run the other way.
# Molecular target: Retinal dehydrogenase 2 (Homo sapiens) (UniProt O94788)
# Experiment: qHTS for Inhibitors of the Aldehyde Dehydrogenase Family (ALDH1A2) Confirmation screens (AID 2061314); also: nearly all actives have a fitted effect of over 65% in size
# Details: ALDH1A2 enzyme inhibition qHTS confirmation; series mostly up to 45.9 µM
# Potency is read from the fitted curve at half-maximal effect.
row,SMILES,Potency
1,COc1cccc(CNc2ccc(S(=O)(=O)Nc3ccc(N4CCNCC4)nc3)cc2)c1O,22.5 µM (active)
2,Cc1ccc(N[S+](=O)([O-])c2cc3c(cc2N[C@@H](C)CO)NC(=O)CC3)cc1N[C@@H](C)CO,2.83 µM (active)
3,CCc1nn2c(=O)c(S(=O)(=O)Nc3ccc(C)cc3C)c(C)nc2s1,inactive
